Six1-Eya2 inh: qHTS Assay for Inhibitors of the Six1/Eya2 Interaction | AID 651725, 2012 | Homeobox protein SIX1 (Homo sapiens) + Protein phosphatase EYA2 (Homo sapiens), … | hit rate 0.56% among 360,000 | AlphaScreen GST-Six1/His-Eya2 binding, biochemical; hits give low values | activity change, % (concentration not given with the values); in the data active = activity change below about -65%; inconclusive = mostly about -30% to -63%; note: % is set by controls: 0 for no effect and ±100 for the full control effect
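Compounds are tested against tagged Six1 and Eya2 proteins bridged by glutathione donor and nickel acceptor beads; after a one-hour incubation at 37 °C without light, AlphaScreen emission is recorded.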
BAZ2B inh: qHTS Assay for Inhibitors of BAZ2B | Potency, µM (highest dose often 114 µM), inactives show at the top dose activity change, negative = inhibition, actives largely listed as inhibitors | AID 504333, 2011 | hit rate 4.4% among 360,000 | AlphaScreen BAZ2B-H3K14Ac peptide displacement | Bromodomain adjacent to zinc finger domain protein 2B (Homo sapiens), Q9UIF8; note: potency is the fitted concentration of half-maximal effect; % is set by controls: 0 for no effect and ±100 for the full control effect; nearly all actives have a fitted effect of over 60% in size
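AlphaScreen displacement: compounds (up to 110uM) incubated 30 min at room temperature with a preformed 50 nM BAZ2B/50 nM biotinylated H3K14Ac peptide complex in PBS pH 7.4 with Tween-20. Donor and acceptor beads at 10 ug/mL final added, 20 min light-protected before reading.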
HP1b binding inh: HTS for Inhibitors of HP1-beta Chromodomain Interactions with Methylated Histone Tails; AlphaScreen HP1-beta / biotin-H3K9me3 peptide binding; Potency, µM (top dose mostly 114 µM), for the others: at the top dose activity change, negative = inhibition, actives largely listed as inhibitors; Chromobox protein homolog 1 (Homo sapiens), P83916; hit rate 0.56% among 390,000; note: potency is the fitted concentration of half-maximal effect; nearly all actives have a fitted effect of over 70% in size
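AlphaScreen: HP1-beta (50 nM) preformed 30 min with biotin-H3(1-18)K9me3 peptide (50 nM) in PBS pH 7.4, 0.01% Tween-20. Compound added for 30 min at RT, then streptavidin donor/nickel chelate acceptor beads (10 ug/mL) for 30 min.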
CtBP-E1A blk: qHTS Assay for Inhibitors of the CtBP/E1A Interaction; CtBP / adenovirus E1A interaction (AlphaScreen); AlphaScreen GST-E1A/His-CtBP binding, 1536-well; hits give low values; activity change, % (concentration not given with the values); hit rate 0.49% among 340,000; in the data active = activity change below about -65%; inconclusive = mostly about -30% to -63%; note: % is set by controls: 0 for no effect and ±100 for the full control effect
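Homogeneous bead-based format: GST-tagged E1A captured on glutathione donor beads, His-tagged CtBP on nickel acceptor beads; compounds precede bead addition by 2 h at 37 °C.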
G9a block: qHTS Assay for Inhibitors of Histone Lysine Methyltransferase G9a; Potency, µM (titrated, usually from 102 µM), inactives show top-dose activity, negative = inhibition, usual class: inhibitors; hit rate 8.8% among 350,000; G9a H3K9 monomethylation, AlphaScreen, 2 h; note: potency is the fitted concentration of half-maximal effect; % is set by controls: 0 for no effect and ±100 for the full control effect; nearly all actives have a fitted effect of over 75% in size
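Chemiluminescent proximity detection of H3K9 monomethylation, read after 10 min bead incubation in the dark. Reaction: 20 nM G9a, 500 nM biotin-H3K9 peptide, 20 uM SAM cofactor, 2 h, room temperature, following 15 min enzyme-compound preincubation.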
JMJD2A Tudor inh: qHTS Assay for Inhibitors of JMJD2A-Tudor Domain; hit rate 4.4% among 390,000; Lysine-specific demethylase 4A (Homo sapiens), O75164; Potency, µM (doses to about 114 µM), inactives show top-dose activity change, negative = inhibition, usual class: inhibitors; AlphaScreen JMJD2A-Tudor / H3K4me3 peptide binding; note: potency is the fitted concentration of half-maximal effect; % is set by controls: 0 for no effect and ±100 for the full control effect; nearly all actives have a fitted effect of over 50% in size
* = called active by the depositor; ? = inconclusive; . = no result given; [ ] = remark or other dose. Most compounds without a hit are left out; they make up all but 10% or so of the library. Unless noted, calls come from the whole dose curve; as a rule, active = well fitted inhibition curve with a large enough effect; inconclusive = small, poorly fitted or top-dose-only effect; inactive = no such curve, though single readings can be large or run the other way.

SMILES | Six1-Eya2 inh | BAZ2B inh | HP1b binding inh | CtBP-E1A blk | G9a block | JMJD2A Tudor inh
O=C(/C=C/c1ccccc1F)c1cccc([N+](=O)[O-])c1 | -5.5 | ? | -1.8% | . | 28.2µM* | ?
CCOC(=O)c1c(NC(=O)c2nc(SC(C)C)ncc2Cl)sc2c1CCCC2 | . | -23.8% | 32.7% | . | 0.1%[59 µM] | -9.7%
COc1ccc(NS(=O)(=O)c2cccc3nonc23)c(OC)c1 | -11.3 | ? | -12.9% | -2.5 | 39.8µM* | -25.2%
Cc1noc(Cn2c(=O)c3ccccc3n(CC(=O)Nc3ccc(F)cc3F)c2=O)n1 | . | -12.1% | 35.2% | . | -7.8%[59 µM] | 1.7%
COC(=O)COc1ccc2c(-c3cccc([N+](=O)[O-])c3)cc(=O)oc2c1 | 3.8 | -6.8% | 8.1% | -4.0 | -26.2%[0.501 µM] | -17.1%
Cc1ccc(-n2ccnc2SCC(=O)N(CC(C)C)C2CCS(=O)(=O)C2)c(C)c1 (centres undefined) | -1.4 | -30.2% | -18.0% | 3.9 | . | 20µM*
O=C(CCc1ccc(S(=O)(=O)N2CCOCC2)cc1)N/N=C/c1ccc(O)c(O)c1O | -68.2* | ? | ? | -72.8* | 7.94µM* | 79.4µM*
COc1ccc(N2CCN(Cc3nc4c(c(=O)[nH]c(=O)n4C)n3Cc3ccccc3)CC2)cc1 | . | -4.0% | 17.7% | . | -2.5%[59 µM] | -16.2%
